SUMO Mot1 rescue = blocks SUMOylation pathway, rescuing yeast Mot1-301 growth | S. cerevisiae Mot1-301 growth rescue, ATP luminescence, 38.5C; percent above DMSO median, 100 means doubled | growth rescue, % at 18.8 µM | actives 1% (n = 320,000) | AID 2716;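 active = every valid replicate shows activation above 250% relative to neutral control wells; inactive = the rest, any valid replicate at or below 250%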;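 note: OY570 slx delta 5 strain wells were the positive control but not used for scaling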
AI-2 QS mod = modulates the Vibrio harveyi AI-2 quorum sensing system | Vibrio harveyi JMH597 AI-2 luminescence/OD600 ratio, 9 h; active compounds read low; strain lacks LuxN and CqsS sensors; 0 = neutral-control median | activity change, % at 7.5 µM | actives 0.4% (n = 300,000); in the data active = activity change below about -75%, passing the limit was not always enough; inconclusive = no clear call, values can overlap the other calls;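 note: luminescence divided by OD600 gain over 9 h not by final OD600 alone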
HIF activator = HIF pathway transcriptional activation. U2OS HRE-luciferase reporter, luminescence; normalized: DMSO 0%, desferrioxamine 100%. activation, % at 7.5 µM (by protocol). actives 0.32% (n = 300,000). AID 1910;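 active = mean activation of at least 10% of the iron chelator positive control signal, with at least half of replicates also reaching 10%; inconclusive = mean and replicate majority disagree about reaching 10%; inactive = mean and most replicates under 10%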
ALR inh = inhibitors of human sulfhydryl oxidase ALR | P55789 | purified ALR, DTT oxidation, H2O2 HRP-luminol luminescence | inhibition, % (no concentration beside the values) | actives 3.8% (n = 290,000) | AID 485317;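 active = mean replicate inhibition above about 79%, with every replicate also reaching it, limit read from the data; inconclusive = only one of the two criteria met; inactive = mean below limit and not every replicate reaching it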
Target sequence (P55789 whole entry, looked up): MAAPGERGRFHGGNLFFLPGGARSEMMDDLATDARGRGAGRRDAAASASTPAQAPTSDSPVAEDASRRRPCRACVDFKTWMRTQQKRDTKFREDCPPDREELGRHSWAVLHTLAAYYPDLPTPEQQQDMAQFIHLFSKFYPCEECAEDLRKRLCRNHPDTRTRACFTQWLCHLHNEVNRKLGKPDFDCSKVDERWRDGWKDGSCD
Active calls of the source: *; ? = inconclusive; . = no result shown; + = active, no number. Sampled rows, rich in hits. Any-hit rate of the full collection: about 4.8%.

SMILES	SUMO Mot1 rescue	AI-2 QS mod	HIF activator	ALR inh
CC(=O)c1cccc(N(C(=O)c2ccco2)C(C(=O)NC2CCCC2)c2ccccc2F)c1 (stereo unspecified)	0	-3	0	.
O=C(NCC1CCCN1S(=O)(=O)c1cccs1)C(=O)Nc1ccccc1 (stereo unspecified)	31	3	1	-5
CCc1cc(C(=O)NCC(c2ccco2)N2CCCCC2)sc1C (stereo unspecified)	-4	.	.	32
Cc1ccc(-c2nc(CS(=O)(=O)CC(=O)N3CCCCCC3)c(C)o2)cc1	-23	20	0	95*
Cc1ccc(C(=O)OCC(=O)Nc2ccccc2N2CCOCC2)cc1	-10	-5	0	92*
CC(C)CCN1CCN(C2CCN(c3ccc4c(c3)OCO4)CC2)CC1CCO (stereo unspecified)	9	26	0	99*
Cc1ccc(S(=O)(=O)Nc2cc3c4c(c2)CCN4C(=O)CC3)cc1	1	21	-33	-18
CCCC(O)(c1ccc(CC)cc1)C(CN1CCOCC1)c1ccccc1 (stereo unspecified)	23	27	-38	-11
O=C(CSc1nc(CCC2CCCC2)nc2ccccc12)NCc1ccc2c(c1)OCO2	-2	10	-1	100*
Cc1ccc2nc(Cl)c(CNCc3ccccc3)cc2c1	0	-82*	0	-9
CCCCN(C)C(=O)CS(=O)(=O)Cc1nc(-c2cccc(OC)c2)oc1C	-8	17	0	99*
CCCN(CCC)CCNC(=O)c1cc2c(=O)n(C)c3ccccc3c2n1C	323*	16	0	.
O=C(Nc1nnc(Cc2ccccc2F)s1)Nc1ccccc1F	-3	2	3	-3
CN(C)c1ccc(-n2cccc2/C=C/[N+](=O)[O-])cc1	234	-25	1	70
COc1cccc(/C=C/C(=O)c2ccc(C)c([N+](=O)[O-])c2)c1	500*	7	0	?
Fc1ccccc1CNc1ccc(Cl)cc1	205	28	1	31
Cc1ccc(NC(=O)C2CCN(S(=O)(=O)c3cccc4cccnc34)CC2)nc1	3	15	.	95*
COc1ccc(C(=O)N2CCCC(Nc3ccc(F)cc3)C2)cc1F (stereo unspecified)	-6	41	0	65
Cc1ccc(NN=C2c3ccccc3-c3ccccc32)cc1	5	9	1	89*
CC(Oc1ccccc1F)C(=O)NNC(=O)c1ccc(F)c(S(=O)(=O)N2CCOCC2)c1 (stereo unspecified)	-9	44	0	-14
Cc1c(Cl)cccc1-n1c(-c2cccnc2)n[nH]c1=S	22	-8	0	80*
CCc1nn(CC(=O)NCCCN2CCc3ccccc3C2)c(=O)c2cc3sccc3n12	38	24	-1	95*
CCc1ccc(N2CC(C(=O)OCc3nc4ccsc4c(=O)[nH]3)CC2=O)cc1 (stereo unspecified)	-5	.	.	4
CCc1noc(C)c1C(=O)N1CCC(CCC(=O)Nc2cccc(OC)c2)CC1	-6	10	0	-16
Cn1c(SCC(=O)Nc2cccc3ccccc23)nc(O)cc1=O	24	25	1	98*
SMILES	SUMO Mot1 rescue	AI-2 QS mod	HIF activator	ALR inh
CCc1nc(SCC(=O)NNC(=O)c2ccc(OC)cc2)c2ccccc2n1	144	4	0	-4
O=c1cc(-c2ccc(O)cc2)oc2c1ccc1ccccc12	0	.	.	0
O=C(c1cccc(S(=O)(=O)N2CCOCC2)c1)N1CCCC(C(F)(F)F)C1 (stereo unspecified)	67	15	0	2
O=C(NCC(=O)N1CCCC1)c1ccc(Cl)cc1	-3	17	0	-3
Oc1ccc(Oc2ccc3c(C(F)(F)F)cc(C(F)(F)F)nc3n2)cc1	1	26	3	99*
O=C(Nc1cccc2cccnc12)c1ccccc1Cl	332*	12	0	0
CCOC(=O)C1(C)NC(c2cccc(C)c2)C2C(=O)N(c3ccccc3)C(=O)C21 (stereo unspecified)	-13	5	0	-2
O=C(Nc1ccccn1)c1cccs1	-5	-10	1	-22
Cc1ccc(OCc2nnc(SCC(=O)O)n2-c2ccccc2)cc1	-7	-8	0	.
O=C(NCc1ccco1)c1ccccc1Nc1ccc(F)cc1	11	-13	0	99*

Source: PubChem BioAssay
